compound: Nc1ncnc2c1ncn2[C@@H]1O[C@H](COP(=O)(O)OP(=O)(O)OP(=O)(O)O)[C@@H](O)[C@H]1O [adenosine 5'-triphosphate]; experiment: log2 fold change of tryptic peptide abundance, ligand vs vehicle (limited proteolysis) (log2 ratio); higher = more trypsin-susceptible (destabilized); conditions: ligand concentration: 5 mM; sample: E. coli desalted lysate; replicate design: treated before aliquoting
Protocol: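 HT-PELSA: desalted E. coli K-12 BW25113 lysate (with 12 mM MgCl2) incubated with 5 mM ATP (pH 7) or water for 30 min at 25 C, then a 4 min trypsin pulse at 22 C. Peptides were quantified by DIA-MS (4 replicates). Value is the peptide log2 fold change (treated/control); negative = stabilized. Scale: negative = ligand-stabilized region.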
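Further: lysate desalted by size exclusion to strip endogenous ATP, peptide intensities built from DIA-NN precursor signals, and peptides missing any value discarded before comparison.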

Sequence of UniProt P27278 (P27278 whole entry): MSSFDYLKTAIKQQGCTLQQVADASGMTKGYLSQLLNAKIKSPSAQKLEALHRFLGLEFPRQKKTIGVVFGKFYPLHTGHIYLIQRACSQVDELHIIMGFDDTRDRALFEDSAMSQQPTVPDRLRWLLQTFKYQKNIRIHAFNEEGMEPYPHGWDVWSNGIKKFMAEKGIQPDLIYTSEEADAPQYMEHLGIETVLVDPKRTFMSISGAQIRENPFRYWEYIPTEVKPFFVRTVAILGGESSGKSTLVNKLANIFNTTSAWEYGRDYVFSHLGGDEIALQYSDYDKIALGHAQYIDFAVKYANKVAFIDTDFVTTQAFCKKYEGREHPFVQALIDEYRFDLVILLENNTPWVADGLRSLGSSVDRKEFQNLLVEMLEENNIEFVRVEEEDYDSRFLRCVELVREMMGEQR
Sequence of UniProt P32134 (P32134 whole entry): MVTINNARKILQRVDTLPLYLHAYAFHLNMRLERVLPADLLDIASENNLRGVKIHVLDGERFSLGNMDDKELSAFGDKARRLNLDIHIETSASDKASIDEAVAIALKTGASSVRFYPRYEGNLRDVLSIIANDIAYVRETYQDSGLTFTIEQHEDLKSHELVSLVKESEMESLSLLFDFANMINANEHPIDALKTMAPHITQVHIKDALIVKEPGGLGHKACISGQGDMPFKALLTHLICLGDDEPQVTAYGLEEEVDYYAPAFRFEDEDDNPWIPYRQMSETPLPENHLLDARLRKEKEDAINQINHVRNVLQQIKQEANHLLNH
Sequence of UniProt P76245 (P76245 whole entry): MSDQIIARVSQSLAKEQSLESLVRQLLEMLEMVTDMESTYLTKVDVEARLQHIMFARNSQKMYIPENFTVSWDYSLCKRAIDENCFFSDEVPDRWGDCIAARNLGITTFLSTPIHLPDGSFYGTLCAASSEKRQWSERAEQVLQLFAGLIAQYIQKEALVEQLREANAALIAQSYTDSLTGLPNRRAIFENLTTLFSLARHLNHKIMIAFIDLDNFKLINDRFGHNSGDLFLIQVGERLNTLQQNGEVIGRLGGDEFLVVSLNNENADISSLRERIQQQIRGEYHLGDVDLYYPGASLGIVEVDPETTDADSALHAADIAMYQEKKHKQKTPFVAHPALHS
Sequence of UniProt P39342 (P39342 whole entry): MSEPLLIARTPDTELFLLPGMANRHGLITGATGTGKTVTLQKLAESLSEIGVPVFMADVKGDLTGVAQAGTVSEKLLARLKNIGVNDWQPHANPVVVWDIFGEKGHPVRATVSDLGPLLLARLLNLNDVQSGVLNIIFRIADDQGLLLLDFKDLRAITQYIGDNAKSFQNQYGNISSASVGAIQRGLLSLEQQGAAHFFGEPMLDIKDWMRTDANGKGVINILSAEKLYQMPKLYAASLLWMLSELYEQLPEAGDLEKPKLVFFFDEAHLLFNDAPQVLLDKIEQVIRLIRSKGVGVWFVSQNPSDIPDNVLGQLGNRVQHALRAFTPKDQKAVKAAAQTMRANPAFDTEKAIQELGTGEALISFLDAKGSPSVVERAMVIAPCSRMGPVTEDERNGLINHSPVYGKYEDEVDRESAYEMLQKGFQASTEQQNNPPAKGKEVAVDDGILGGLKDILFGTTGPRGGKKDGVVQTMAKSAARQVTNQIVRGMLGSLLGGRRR
Sequence of UniProt P22106 (P22106 whole entry): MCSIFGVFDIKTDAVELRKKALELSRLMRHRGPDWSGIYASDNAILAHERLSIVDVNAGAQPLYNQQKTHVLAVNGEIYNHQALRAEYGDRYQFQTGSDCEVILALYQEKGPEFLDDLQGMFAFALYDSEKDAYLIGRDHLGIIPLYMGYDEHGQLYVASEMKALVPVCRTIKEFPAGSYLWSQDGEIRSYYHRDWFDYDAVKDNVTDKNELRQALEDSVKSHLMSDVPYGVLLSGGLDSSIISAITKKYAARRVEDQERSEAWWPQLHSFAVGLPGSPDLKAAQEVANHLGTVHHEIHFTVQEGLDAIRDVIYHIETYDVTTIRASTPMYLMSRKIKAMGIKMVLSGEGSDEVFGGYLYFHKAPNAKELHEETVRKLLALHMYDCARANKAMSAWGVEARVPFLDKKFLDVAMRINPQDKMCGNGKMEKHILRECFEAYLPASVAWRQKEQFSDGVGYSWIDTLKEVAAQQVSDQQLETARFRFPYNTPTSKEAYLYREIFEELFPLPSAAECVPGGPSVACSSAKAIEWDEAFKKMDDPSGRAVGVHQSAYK
Sequence of UniProt P22939 (P22939 whole entry): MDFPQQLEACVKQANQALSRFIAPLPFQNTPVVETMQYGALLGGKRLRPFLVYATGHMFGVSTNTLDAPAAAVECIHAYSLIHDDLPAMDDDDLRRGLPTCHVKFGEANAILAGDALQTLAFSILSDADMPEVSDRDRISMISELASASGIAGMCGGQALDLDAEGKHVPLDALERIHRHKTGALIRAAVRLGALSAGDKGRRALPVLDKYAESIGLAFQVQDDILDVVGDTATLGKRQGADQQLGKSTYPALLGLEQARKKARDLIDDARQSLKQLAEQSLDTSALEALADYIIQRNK
Sequence of UniProt P25742 (P25742 whole entry): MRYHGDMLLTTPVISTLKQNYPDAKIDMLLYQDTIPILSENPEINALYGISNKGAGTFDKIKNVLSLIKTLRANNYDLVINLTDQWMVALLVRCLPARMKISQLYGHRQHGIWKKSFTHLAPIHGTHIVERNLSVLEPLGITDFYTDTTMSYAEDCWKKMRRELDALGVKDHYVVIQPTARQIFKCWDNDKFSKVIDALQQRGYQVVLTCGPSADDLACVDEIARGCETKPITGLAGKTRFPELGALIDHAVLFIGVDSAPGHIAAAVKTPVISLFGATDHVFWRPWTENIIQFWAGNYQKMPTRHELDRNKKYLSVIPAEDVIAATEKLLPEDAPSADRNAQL
Sequence of UniProt Q46857 (Q46857 whole entry): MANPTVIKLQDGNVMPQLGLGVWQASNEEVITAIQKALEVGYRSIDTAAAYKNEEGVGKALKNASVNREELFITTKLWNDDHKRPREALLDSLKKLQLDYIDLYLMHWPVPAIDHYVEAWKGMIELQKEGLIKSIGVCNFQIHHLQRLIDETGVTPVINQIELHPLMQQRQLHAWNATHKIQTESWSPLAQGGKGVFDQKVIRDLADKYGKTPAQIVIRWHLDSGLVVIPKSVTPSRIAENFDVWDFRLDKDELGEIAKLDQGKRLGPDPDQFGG
Sequence of UniProt P76268 (P76268 whole entry): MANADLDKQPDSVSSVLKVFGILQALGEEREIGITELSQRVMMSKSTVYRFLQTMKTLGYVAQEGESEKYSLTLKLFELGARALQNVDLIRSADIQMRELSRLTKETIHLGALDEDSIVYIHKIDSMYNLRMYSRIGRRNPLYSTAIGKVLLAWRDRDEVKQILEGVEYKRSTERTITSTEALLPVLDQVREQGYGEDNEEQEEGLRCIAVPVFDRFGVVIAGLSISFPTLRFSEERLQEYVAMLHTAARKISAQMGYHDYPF
Sequence of UniProt P03813 (P03813 whole entry): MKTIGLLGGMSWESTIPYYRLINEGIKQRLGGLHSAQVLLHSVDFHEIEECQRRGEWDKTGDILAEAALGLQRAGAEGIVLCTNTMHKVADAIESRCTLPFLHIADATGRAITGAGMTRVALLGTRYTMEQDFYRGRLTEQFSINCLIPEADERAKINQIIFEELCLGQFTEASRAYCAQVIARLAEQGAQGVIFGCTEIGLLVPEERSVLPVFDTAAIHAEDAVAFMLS
Sequence of UniProt P46887 (P46887 whole entry): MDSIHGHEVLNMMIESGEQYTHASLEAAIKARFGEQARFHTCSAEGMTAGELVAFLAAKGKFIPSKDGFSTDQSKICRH
Sequence of UniProt P76193 (P76193 whole entry): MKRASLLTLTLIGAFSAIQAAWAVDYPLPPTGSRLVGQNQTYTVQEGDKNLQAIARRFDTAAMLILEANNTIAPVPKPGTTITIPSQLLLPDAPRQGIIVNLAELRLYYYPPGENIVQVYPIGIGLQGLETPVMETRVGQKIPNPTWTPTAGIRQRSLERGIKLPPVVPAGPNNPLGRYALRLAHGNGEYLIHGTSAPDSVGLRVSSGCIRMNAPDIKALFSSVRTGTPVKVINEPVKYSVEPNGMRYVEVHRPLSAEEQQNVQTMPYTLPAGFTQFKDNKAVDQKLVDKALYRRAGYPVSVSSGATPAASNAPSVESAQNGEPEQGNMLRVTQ
Sequence of UniProt P77293 (P77293 whole entry): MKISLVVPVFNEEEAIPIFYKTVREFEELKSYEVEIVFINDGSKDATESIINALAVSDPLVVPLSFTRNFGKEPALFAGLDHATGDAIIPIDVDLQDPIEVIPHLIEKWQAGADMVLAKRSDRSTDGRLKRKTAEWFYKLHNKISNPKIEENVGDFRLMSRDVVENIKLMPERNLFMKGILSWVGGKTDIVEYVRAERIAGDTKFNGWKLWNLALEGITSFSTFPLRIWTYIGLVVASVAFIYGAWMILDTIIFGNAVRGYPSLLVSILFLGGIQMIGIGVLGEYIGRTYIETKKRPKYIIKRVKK
Sequence of UniProt P0A9L8 (P0A9L8 whole entry): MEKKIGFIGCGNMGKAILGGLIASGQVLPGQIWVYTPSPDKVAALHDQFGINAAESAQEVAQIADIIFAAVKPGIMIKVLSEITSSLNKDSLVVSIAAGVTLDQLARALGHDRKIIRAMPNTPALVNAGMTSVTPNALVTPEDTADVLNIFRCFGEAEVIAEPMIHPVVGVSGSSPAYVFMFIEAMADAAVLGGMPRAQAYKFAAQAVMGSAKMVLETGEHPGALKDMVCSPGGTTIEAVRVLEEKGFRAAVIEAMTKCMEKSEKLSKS
Sequence of UniProt P68398 (P68398 whole entry): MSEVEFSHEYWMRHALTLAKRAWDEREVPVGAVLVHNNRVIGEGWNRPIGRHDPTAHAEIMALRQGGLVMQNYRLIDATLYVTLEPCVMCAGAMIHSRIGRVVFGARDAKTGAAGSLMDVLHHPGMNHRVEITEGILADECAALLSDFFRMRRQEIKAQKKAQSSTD
Sequence of UniProt P0C0L2 (P0C0L2 whole entry): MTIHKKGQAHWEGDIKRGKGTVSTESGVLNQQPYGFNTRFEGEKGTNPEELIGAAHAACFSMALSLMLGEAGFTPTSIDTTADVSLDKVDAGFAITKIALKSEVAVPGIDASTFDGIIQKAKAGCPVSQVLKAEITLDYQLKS

Target	log2 fold change
UniProt P68398 (peptide sequence: EVPVGAVLVHNNR, peptide start residue: 27)	0.483
UniProt P39342 (peptide sequence: MGPVTEDER, peptide start residue: 387)	-1.06
UniProt P37759 (peptide sequence: EQITYVADRPGHDRR, peptide start residue: 289)	-0.709
UniProt P76268 (peptide sequence: ALQNVDLIR, peptide start residue: 83)	0.371
UniProt P76027 (peptide sequence: GCPFQPR, peptide start residue: 298)	1.56
UniProt P76245 (peptide sequence: TPFVAHPALHS, peptide start residue: 331)	1.1
UniProt P10346 (peptide sequence: IAEDGNPQVLIKNPPSQR, peptide start residue: 214)	0.654
UniProt P77364 (peptide sequence: IDSQTAGGKAPLGVASVAK, peptide start residue: 295)	-0.814
UniProt P21513 (peptide sequence: DNESLSLSILR, peptide start residue: 415)	0.633
UniProt P21865 (peptide sequence: AIEHFFR, peptide start residue: 205)	0.436
UniProt P22939 (peptide sequence: GLPTCHVK, peptide start residue: 97)	0.252
UniProt P0AEK2 (peptide sequence: ALSDDQRAGILAQVPAGR, peptide start residue: 191)	0.83
UniProt P27278 (peptide sequence: TFMSISGAQIR, peptide start residue: 202)	-2.94
UniProt P0A9L8 (peptide sequence: FAAQAVMGSAK, peptide start residue: 203)	-0.702
MurF (peptide sequence: VVALTGSSGK, peptide start residue: 102) (UniProt P11880)	-1.5
UniProt Q47129 (peptide sequence: LDADLPMVQLSHR, peptide start residue: 141)	-1.3
UniProt P0AC00 (peptide sequence: RYYGGLVEY, peptide start residue: 332)	-0.478
UniProt P18775 (peptide sequence: IAHAVDSAIPTK, peptide start residue: 42)	-0.536
UniProt P77293 (peptide sequence: GILSWVGGK, peptide start residue: 179)	-0.543
UniProt P27296 (peptide sequence: SIPHIIVTSATLR, peptide start residue: 451)	-2.01

Target	log2 fold change
UniProt P76193 (peptide sequence: TGTPVKVINEPVKYSVEPNGMR, peptide start residue: 226)	-0.912
UniProt P03813 (peptide sequence: YTMEQDFYR, peptide start residue: 127)	-0.699
UniProt P23538 (peptide sequence: QVKIEDVPQEQR, peptide start residue: 278)	-2.56
UniProt P22106 (peptide sequence: QALEDSVK, peptide start residue: 214)	-0.816
UniProt P21599 (peptide sequence: VLEVQGMK, peptide start residue: 138)	-1
UniProt P77735 (peptide sequence: LGMDYVDILQIHR, peptide start residue: 116)	-0.843
UniProt P0AA39 (peptide sequence: NILQSGER, peptide start residue: 198)	-0.653
UniProt P46887 (peptide sequence: GKFIPSKDGFSTDQSK, peptide start residue: 60)	0.606
UniProt P25437 (peptide sequence: SQLPGMVEDAMK, peptide start residue: 321)	-0.846
UniProt Q46857 (peptide sequence: DLADKYGK, peptide start residue: 204)	-0.885
UniProt P25742 (peptide sequence: SFTHLAPIHGTHIVER, peptide start residue: 116)	-1.07
UniProt P02916 (peptide sequence: ETTAQPEGER, peptide start residue: 161)	0.465
UniProt P37744 (peptide sequence: KGFIDVEQVRK, peptide start residue: 261)	-0.836
UniProt P32134 (peptide sequence: ACISGQGDMPFK, peptide start residue: 221)	-1.02
UniProt P0C0L2 (peptide sequence: GQAHWEGDIKR, peptide start residue: 7)	-0.717
UniProt P75915 (peptide sequence: VLGSLYYR, peptide start residue: 10)	0.747
UniProt P23847 (peptide sequence: MAEMIQADWAK, peptide start residue: 392)	-0.859
UniProt P0CF91 (peptide sequence: SLLHLDALR, peptide start residue: 320)	0.694
UniProt P07821 (peptide sequence: TLLHPLSLTFPAGK, peptide start residue: 25)	-1.16
UniProt P77300 (peptide sequence: STLHSLLK, peptide start residue: 38)	-0.881

Source: the supplement of paper PMC12819154, “High-throughput peptide-centric local stability assay extends protein–ligand identification to membrane proteins, tissues and bacteria” (Nature Structural & Molecular Biology, 2025)
